Screen size: about 330,000 compounds; about 5,800 (1.8%) were called active.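 How the source made its calls: active means inhibition above about 50% at the single tested dose (limit read from the data); inactive means the rest.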 The full list was thinned out, with actives kept by preference.

For this assay, the target named is Sentrin-specific protease 6 (Homo sapiens) (UniProt Q9GZR1). The experiment in a line: SENP6 protease inhibitors, primary screen, biochemical, luminescence, uHTS (AID 2599).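 Further: plate controls were DMSO wells with enzyme for no effect and DMSO wells lacking enzyme for full effect.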 To be noted: Recombinant SENP6 catalytic domain, aminoluciferin luminescence; at 10 µM; hits give high values.
Sequence of Sentrin-specific protease 6 (Homo sapiens) (Q9GZR1 628-1112 limits assumed): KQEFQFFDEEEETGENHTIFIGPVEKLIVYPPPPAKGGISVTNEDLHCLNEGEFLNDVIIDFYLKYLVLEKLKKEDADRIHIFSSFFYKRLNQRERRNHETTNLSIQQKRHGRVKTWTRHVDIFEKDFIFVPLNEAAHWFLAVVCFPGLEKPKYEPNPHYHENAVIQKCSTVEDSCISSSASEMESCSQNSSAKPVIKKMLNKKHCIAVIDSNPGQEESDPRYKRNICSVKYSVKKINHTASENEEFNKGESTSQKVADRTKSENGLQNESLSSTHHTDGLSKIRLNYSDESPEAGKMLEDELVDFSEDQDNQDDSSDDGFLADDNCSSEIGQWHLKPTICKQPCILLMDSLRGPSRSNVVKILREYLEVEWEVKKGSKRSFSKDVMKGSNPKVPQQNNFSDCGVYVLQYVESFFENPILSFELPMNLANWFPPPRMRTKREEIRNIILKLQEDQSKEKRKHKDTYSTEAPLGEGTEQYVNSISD
Consider `COc1cc(NC(=O)COC(=O)c2ccc([N+](=O)[O-])s2)cc(OC)c1OC`, for which the inhibition – broadly, the change of the read-out against control, counted positive when it falls – is 68.2% (active). Next, `CCOC(=O)c1cc2cc3ccccc3cc2oc1=O`: 13.2% (inactive); `CC1(C)CC(=O)C=C(NCCCN2CCCC2=O)C1`: 4.58% (inactive).

Consider `Cc1ccc(NC(=O)c2ccccn2)cc1S(=O)(=O)N1CCOCC1`, for which the inhibition is -7.58% (inactive).

For the molecule `CCOC(=O)c1cccc(NC(=O)c2ccc(F)cc2F)c1`, the inhibition was 53.3% (active). For `CC(C)CC(=O)N/C(N)=N/c1nc2ccccc2s1`, the inhibition is 29.7% (inactive). `Cc1ccc(S(=O)(=O)N2CCN(c3ccccc3)CC2)cc1C`: the inhibition was 4.47% (inactive). The result for `CCOC(=O)C(C)n1nc(-c2ccccc2)c2ccccc2c1=O` (configuration not stated) reads 16.8% (inactive). Next, `COc1cc(OC)cc(-c2nc(=S)n3ccsc3n2)c1`: -9.64% (inactive); `O=[N+]([O-])c1ccc2c(c1)Nc1nc3ccccc3nc1N2`: -19% (inactive); `C/C(=N\NC(=O)CC(C)C)c1c(C(F)(F)F)[nH]n(-c2nc3ccccc3s2)c1=O`: 98% (active). Next, `Cc1ccc(/C=N/NC(=S)Nc2cccc(S(=O)(=O)N(C)C)c2)o1`: -0.431% (inactive); `Cc1cc(N=Nc2ccc3ccccc3c2)ccc1O`: 98% (active); `COC(=O)c1scc(C)c1NC(=O)CSc1ccc(Cl)cc1`: -3.94% (inactive). Take `COc1cc2ccccc2cc1C(=O)N1CCOCC1`: the inhibition was 5.76% (inactive).

As to `Cc1oc2cc(Br)c(O)c(Br)c2c1C(=O)c1ccccc1`, the inhibition was -11.8% (inactive). Next, `CSCCC(NC(=O)c1ccco1)C(=O)NCCc1ccc(F)cc1` (configuration not stated): 5.31% (inactive). Turning to `O=C(Nc1ccc(Cl)cc1)Nc1ccc(C(=O)N2CCOCC2)cc1`, the inhibition was -8.3% (inactive). The result for `COc1ccc(C(=O)/C=C/Nc2ccccn2)cc1` reads 97.2% (active); that for `CC(NC(=O)COC(=O)c1ccc2c(c1)OCO2)c1ccccc1` (configuration not stated), -2.95% (inactive); that for `CSc1cccc(NC(=O)CSc2ccccc2)c1`, -11% (inactive). The result for `COc1ccc(CNC(=O)C(c2ccc(O)cc2)N(Cc2ccco2)C(=O)c2snc(C(N)=O)c2N)cc1` (configuration not stated) reads -5.39% (inactive); that for `Cc1ccc(SC(CC(=O)c2ccc(C(C)(C)C)cc2)C(=O)O)cc1` (configuration not stated), -11.7% (inactive); that for `COc1ccc(C(=O)Nc2ccc(F)cc2F)cc1`, 76.1% (active). `COc1ccc(/C=C2/SC(=O)N(CCCCCC(=O)Nc3ccccc3C(=O)O)C2=S)cc1`: the inhibition is 63.7% (active). Next, `CCCn1c(SCC(=O)Nc2c(C)cccc2C)nnc1C(C)C`: -9.77% (inactive). In the case of `CCCc1ccc(OCCNC(=O)c2ccccc2Br)cc1`, the inhibition was 14.6% (inactive). Next, `CCC(CO)Oc1cc(NC(=O)c2cccc(F)c2)c2ncn(C(C)C)c2c1` (configuration not stated): -22.5% (inactive). As for `COc1ccc(C2CC(c3cccs3)=NN2c2ccccc2)cc1` (configuration not stated), the inhibition was -18.7% (inactive).

`O=C1N/C(=C/c2cccs2)C(=O)N1Cc1ccc(F)cc1`: the inhibition was -6.09% (inactive). Regarding `Cc1nn(-c2ccccc2)c2[nH]c(C(F)(F)F)cc(=O)c12`, the inhibition is -1.92% (inactive).

Take `O=C(O)/C=C/c1ccc(S(=O)(=O)N2CCCCCC2)cc1`: the inhibition is 16.2% (inactive). Next, `COc1cc(/C=C(\C#N)c2nc3c(s2)CC(C)CC3)ccc1O` (configuration not stated): 8.39% (inactive). The result for `O=C(O)c1ccc2c3c(cccc13)C(=O)N(OS(=O)(=O)c1ccccc1)C2=O` reads 60.3% (active); that for `Cc1ccc(/C(N)=N/OC(=O)COc2ccc(Cl)c(C)c2)cc1`, -9.12% (inactive); that for `CCOC(=O)C1CCN(C(=O)CN2C(=O)c3cccnc3Oc3ccc(C)cc32)CC1`, -14.4% (inactive). Consider `COc1ccccc1OCc1nc2ccccc2s1`, for which the inhibition is 94.1% (active).

Turning to `CCOC(=O)C1(Cc2cccc(OC)c2)CCCN(S(=O)(=O)c2cccnc2)C1` (configuration not stated), the inhibition was -9.47% (inactive). The result for `COc1ccc(-c2sc3ccccc3c2-c2ccc(OCCN3CCOCC3)cc2)cc1` reads -11.4% (inactive); that for `Cc1ccc(S(=O)(=O)N2CCN(c3ncnc4ccccc34)CC2)cc1`, -8.22% (inactive); that for `O=c1c(-c2cccc(Cl)c2)c[nH]n1-c1ccccc1`, 50.4% (active). Next, `CN(C(=O)c1cc2c(=O)n3ccccc3nc2s1)C1CCCCC1`: -20.3% (inactive).

Consider `COC(=O)[C@]1(Cc2ccccc2)N[C@H](CN(C)S(=O)(=O)c2ccc(OC(F)(F)F)cc2)[C@@H]2C(=O)N(C)C(=O)[C@@H]21`, for which the inhibition is 17% (inactive). Turning to `COc1ccc(CC(NC(C)=O)C(=O)NC2CCN(C(=O)C3CC3)CC2)cc1OC` (configuration not stated), the inhibition is -9.43% (inactive).

As to `Cc1ccc(S(=O)(=O)C(C#N)c2nc3ccccc3nc2N2CCCC2)cc1C` (configuration not stated), the inhibition is 75.9% (active). Regarding `Cc1ccc(-c2cc(C(=O)N/N=C/C=C/c3ccccc3)n[nH]2)o1`, the inhibition is 1.41% (inactive).

Regarding `O=C(NC(Nc1nc2ccc([N+](=O)[O-])cc2s1)(C(F)(F)F)C(F)(F)F)c1ccccc1`, the inhibition was -1.71% (inactive). Next, `Cc1ccc(S(=O)(=O)N(C)C)cc1NC(=O)C(C)OC(=O)c1ccc2ccccc2n1` (configuration not stated): -0.065% (inactive). As for `C/C(=N\NC(=O)CNc1cccc2ccccc12)c1ccc(Br)s1`, the inhibition is 77.3% (active). With `CCOc1cc(/C=C2\SC(N3CCCC(C)C3)=NC2=O)ccc1O` (configuration not stated), the inhibition is 11.9% (inactive). Next, `CCC(C)CN1CCC(CO)(Cc2ccccc2Cl)CC1` (configuration not stated): 8.24% (inactive); `CCOc1ccc2nc(C(=O)N3CCCC(C)C3)sc2c1` (configuration not stated): 70.8% (active); `O=C(/C=N/O)Nc1ccccc1`: -8.91% (inactive). Next, `O=C(Nc1cccc(NC(=O)c2cccc(F)c2)c1)c1ccccc1`: -18.8% (inactive). Next, `COCCNC(=O)CCCN1C(=O)c2ccccc2Sc2ncccc21`: -28.9% (inactive); `Cn1cccc1C(=O)OCC(=O)NCCc1ccccc1`: 2.46% (inactive). For the molecule `N#C/C(=C(/O)Cc1cccc2ccccc12)c1nc2ccccc2s1`, the inhibition was 1.83% (inactive).

In the case of `Cc1ccc(NC(=O)CS(=O)CC(=O)N(c2ccccc2)C(C)C(=O)NC2CCCC2)cc1` (configuration not stated), the inhibition is -5.91% (inactive). Next, `O=C(COC(=O)c1ccc(F)cc1)Nc1ccc2c(c1)OCO2`: -6.02% (inactive). The result for `O=C(CN1CCN(c2ccccc2F)CC1)c1ccc2c(c1)OCO2` reads -2.86% (inactive). The result for `Nc1[nH][nH]c(=O)c1N=Nc1ccc2c(c1)OCO2` reads 51.5% (active); that for `Cc1cccc(N)c1SC1CCCCC1O` (configuration not stated), 14.9% (inactive).

Source of the values: PubChem BioAssay AID2599 (Sanford-Burnham Center for Chemical Genomics, 2010).
